Our source for the growth values is PubChem BioAssay (NCI).

Holding throughout (assay): NCI-60 one-dose screen, 48 h (100 = growth as untreated, 0 = no growth, -100 = all killed)
Details in all cases: 10 µM unless noted

Experiment [1] deals with SK-MEL-2 melanoma.
In experiment [2] the test system is EKVX NSCLC.
Experiment [3] relates to SN12C renal.
The test system of experiment [4] is UO-31 renal.
The test system of experiment [5] is TK-10 renal.
Experiment [6] concerns ACHN renal.
Experiment [7] concerns CCRF-CEM leukemia.
Experiment [8] relates to MOLT-4 leukemia.
The subject of experiment [9] is A498 renal.

Molecules are shown by their SMILES. About 83,000 compounds went through this panel and 20% of them were active in at least one assay; those are over-represented in the sample as a whole.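 Cell lines were cultured in 96-well plates, exposed to a single compound concentration, and assessed for percent growth 48 hours later.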 A number with no mark means an inactive call. Active and inactive are the calls of the source. How the source made its calls: active means growth percent below 10; inactive means the rest.

Turning to `O=C(Nc1cnc(C(F)(F)F)cn1)c1cc(Cl)ccc1O`, the growth was -27.6% (active) in [1]; 7.75% (active) in [2]; 5.36% (active) in experiment [3]; -5.6% (active) in [4]; 1.77% (active) in experiment [5]; 3.85% (active) in experiment [6]. Besides, the growth in experiment [7] is 14.9%; in [8], 1.24% (active).

As to `COc1ccc(NC(=O)c2ccc(C(F)(F)F)nc2Nc2ccc(Cl)cc2C)cc1Cl`, the growth in experiment [1] was 31.9%; in [2], 11.3%; in experiment [3], 24%; in [4] it was 9.94% (active); in experiment [5], 60%; in [6], 14.5%. Moreover, the figures for the growth in experiment [9], in [7] and in experiment [8] were 11.5%, 11% and 8.09% (active), respectively.

Regarding `COc1ccc(Sc2[nH]c(C=O)c3ccccc23)cc1`, the growth in experiment [1] is 69%; in experiment [2] it was 33.2%; in [3], 89%; in [4], 57.7%; in experiment [5], 34.1%; in experiment [6], 87.1%. Besides, the growth was 33.1% in experiment [9], 0.79% (active) in experiment [7] and 41.9% in [8].

Regarding `Cn1c(=O)c2c3c(oc2c2ccccc21)C(=O)c1ccccc1C3=O`, the growth in experiment [1] is 92.6%; in experiment [2], 70.7%; in [3], 81.8%; in experiment [4] it was 54.8%; in experiment [5], 94.5%; in experiment [6], 75.5%. Further, the growth in experiment [9] is 93.3%; in experiment [7], 19.1%; in [8], 2.39% (active).

In the case of `CC(C)OC(=O)c1ccc([N+](=O)[O-])cc1`, the growth in [1] was 122%; in experiment [2], 96%; in experiment [3] it was 97.7%; in experiment [4] it was 104%; in [5] it was 113%; in [6], 114%. Also, the growth in [9] was 79.2%; in experiment [7] it was 103%; in experiment [8], 113%.

In the case of `COc1ccc2[nH]c(O)c(/C=c3/ccc4c(c3)N=C(c3ccc(C(F)(F)F)cc3)N=4)c2c1`, the growth was 104% in experiment [1]; 82.4% in experiment [2]; 79.9% in experiment [3]; 91.3% in experiment [4]; 131% in experiment [5]; 78% in experiment [6]. Further, the figures for the growth in experiment [9], in experiment [7] and in [8] were 71.7%, 23.2% and 48%, respectively.

Consider `C=CCn1c(SCC(=O)Nc2ccc(/C(C)=N\O)cc2)nnc1-c1cc(-c2ccc(Cl)cc2)nc2ccccc12`, for which the growth in experiment [1] is 28.5%; in experiment [2], 32%; in [3], 33.7%; in experiment [4], -12.5% (active); in [5] it was 31.8%; in [6], 20.2%. The values for the growth in experiment [9], in experiment [7] and in experiment [8] were 21.9%, 11.1% and -25.3% (active), respectively.

For the molecule `CCN(CC)Cc1cc(Nc2ccnc3cc(Cl)ccc23)cc(-c2ccc(Cl)cc2)c1O`, the growth was 80.1% in experiment [1]; 2.25% (active) in [2]; 23.6% in experiment [3]; -21.4% (active) in [4]; 5.81% (active) in [5]; 57.1% in experiment [6]. The growth in experiment [9] was 48.9%; in [7], 45%; in experiment [8], 24%.

Consider `O=C1Nc2ccccc2/C1=C/c1c[nH]c2ccccc12`, for which the growth was 99.8% in [1]; 15.7% in experiment [2]; 64.5% in experiment [3]; 29.3% in experiment [4]; 110% in experiment [5]; 66.7% in [6]. Further, the results for the growth in [9], in experiment [7] and in [8] were 91.6%, 58.9% and 65.6%, respectively.

Consider `O=C(Nc1ccc2ncnc(Nc3ccc(F)c(Cl)c3)c2c1)c1cccs1`, for which the growth is 90.7% in [1]; 44.5% in experiment [2]; 45.6% in experiment [3]; 27.8% in [4]; 32.3% in experiment [5]; 2.83% (active) in experiment [6]. Moreover, the results for the growth in experiment [7] and in experiment [8] were 76.9% and 71.9%, respectively.

As for `CC1(C)C2CCC(O)(C(=O)O)C1C2` (configuration not stated), the growth in [1] is 106%; in [2] it was 103%; in [3], 104%; in experiment [4], 81.9%; in [5], 120%; in experiment [6], 111%. The growth is 109% in [9], 112% in experiment [7] and 115% in [8].

On to `CCCCNCC(O)c1cc(-c2ccc(C(F)(F)F)cc2)nc(-c2ccc(C(F)(F)F)cc2)c1` (configuration not stated), for which the growth in experiment [1] is -67.1% (active); in experiment [2], -61.8% (active); in [3], -73.2% (active); in experiment [4], -88.2% (active); in experiment [5], -94.4% (active); in experiment [6], -71.6% (active). Moreover, the growth in experiment [9] was -68.1% (active); in experiment [7], -36.4% (active); in experiment [8], -56.7% (active).

As for `Fc1ccc(-c2nnc(N3CCOCC3)c3ccccc23)cc1`, the growth in [1] is 111%; in experiment [2] it was 69.5%; in experiment [3] it was 95%; in [4] it was 85.6%; in experiment [5] it was 138%; in experiment [6], 103%. Also, the growth in experiment [9] is 105%; in [7], 124%; in [8], 243%.

As for `COc1ccc(-c2nn(-c3cccc(Cl)c3)cc2/C=C2\C(=N)N(c3ccccc3)N=C2N)cc1`, the growth is 69.5% in experiment [1]; 48.8% in experiment [2]; 45.9% in experiment [3]; 6.27% (active) in experiment [4]; 80.7% in [5]; 20.7% in experiment [6]. For the same molecule, the figures for the growth in experiment [9], in [7] and in experiment [8] were 75.3%, 12.3% and 6.35% (active), respectively.

Turning to `COc1cc(/C=C/C(=O)c2ccc(NC(=O)CSc3nnc(-c4ccc(Cl)cc4)n3-c3ccccc3)cc2)cc(OC)c1OC`, the growth in [1] was 81.1%; in experiment [2], 75.1%; in experiment [3], 74.5%; in experiment [4], 75.6%; in experiment [5] it was 89.4%; in experiment [6] it was 82.4%. In addition, the growth in experiment [7] was 57.8%; in experiment [8] it was 40.8%.
